The whole screen tested about 39,000 compounds, of which about 3,300 (8.5%) were called active. What follows is part of a selection rich in actives, with near analogues and random picks from the rest.

This experiment concerns HepG2. Put plainly: cytotoxicity call (relative viability < 0.9). The conditions noted are these: 10 µM.
For `COCC(=O)N(C)C[C@H]1Oc2cc(-c3ccc(C#N)cc3)ccc2S(=O)(=O)N([C@H](C)CO)C[C@@H]1C`, the cytotoxicity call was “inactive”.
Take `COc1ccc(C#Cc2ccc3c(c2)[C@]2(C(=O)N3)[C@H](c3ccc(O)cc3)N3[C@H](c4ccccc4)[C@H](c4ccccc4)OC(=O)[C@H]3[C@@H]2C(=O)N2CCCCCCC2)cc1`: the cytotoxicity call is “inactive”.
In the case of `C[C@@H]1CN([C@H](C)CO)C(=O)c2cc(NC(=O)NC3CCCCC3)ccc2O[C@@H](C)CCCCO[C@@H]1CN(C)S(=O)(=O)c1ccc(Cl)cc1`, the cytotoxicity call was “inactive”.
Take `C[C@@H]1CN([C@@H](C)CO)C(=O)c2cccc(NS(=O)(=O)c3ccc(F)cc3)c2O[C@@H]1CN(C)Cc1ccc(-c2ccccc2)cc1`: the cytotoxicity call is “active”.
`COc1ccc([Si](C)(C)[C@H]2[C@H](CCO)O[C@@]3(C(=O)N(Cc4ccc(N5CCCCC5=O)cc4)c4ccccc43)[C@@H]2C)cc1`: the cytotoxicity call was “inactive”.
As for `C[C@@H]1CN([C@H](C)CO)C(=O)c2cccc(NC(=O)c3cnccn3)c2O[C@@H]1CN(C)S(=O)(=O)c1ccc(Cl)cc1`, the entry is “inactive”; as for `C[C@@H]1CCCCO[C@H](CN(C)S(=O)(=O)c2ccc(F)cc2)[C@@H](C)CN([C@H](C)CO)C(=O)c2cc(NC(=O)Nc3ccc(C(F)(F)F)cc3)ccc2O1`, “active”.
As for `C=CCOC(=O)[C@H]1[C@@H]2C(=O)O[C@@H](c3ccccc3)[C@@H](c3ccccc3)N2[C@@H](c2ccc(OCCOC(=O)[C@@H]3C[C@@H]4C(=O)N[C@@H](CC(C)C)C(=O)N4[C@@H]3c3cccc(OCCO)c3)cc2)[C@]12C(=O)Nc1ccccc12`, the entry is “inactive”.
As to `O=C(C[C@H]1CC[C@H]2[C@@H](COC[C@@H](O)CN2C(=O)Nc2ccc(Cl)c(Cl)c2)O1)NCc1ccc(Cl)c(Cl)c1`, the cytotoxicity call was “active”.
Then `C[C@@H]1CCCCO[C@H](CN(C)S(=O)(=O)c2ccccc2)[C@H](C)CN([C@@H](C)CO)C(=O)c2cc(NS(=O)(=O)c3cn(C)cn3)ccc2O1`, with “inactive”; and `C[C@@H]1CN([C@H](C)CO)S(=O)(=O)c2ccc(C#CC3CCCC3)cc2O[C@H]1CN(C)Cc1cncnc1`, with “inactive”.
As for `CCOC(=O)C(=O)c1csc(NC=O)n1`, the cytotoxicity call is “inactive”.
As for `C[C@@H]1CCCCO[C@H](CN(C)C(=O)Nc2ccc(F)cc2)[C@H](C)CN([C@@H](C)CO)C(=O)c2cc(NC(=O)Nc3cccc4ccccc34)ccc2O1`, the entry is “inactive”; as for `C[C@@H]1CN([C@H](C)CO)C(=O)Cc2cc(NC(=O)CCCCCC(=O)Nc3ccccc3N)ccc2O[C@H]1CN(C)Cc1ccccc1`, “inactive”; as for `C=c1cc(C)ccc1=C1NN=C(NC(C)=O)O1`, “inactive”.
Regarding `COc1ccc(C(=O)Nc2ccc(CN3C(=O)[C@]4(O[C@H](CC(=O)N(CCO)Cc5ccccc5)[C@@H]([Si](C)(C)c5ccc(OC)cc5)[C@@H]4C)c4ccccc43)cc2)cc1`, the cytotoxicity call was “inactive”.
Take `CCCCNC(=O)N1C[C@@H]2[C@H](CN)[C@@H]2C1`: the cytotoxicity call is “inactive”.
Turning to `C[C@H]1CN([C@@H](C)CO)C(=O)c2cccc(NC(=O)C3CC3)c2O[C@@H]1CN(C)C(=O)Nc1ccc2c(c1)OCO2`, the cytotoxicity call is “inactive”.
Regarding `Cc1ccc(S(=O)(=O)N(C)C[C@H]2Oc3ncc(C#CCC(C)C)cc3C(=O)N([C@@H](C)CO)C[C@@H]2C)cc1`, the cytotoxicity call is “inactive”.
For the compound `O=c1[nH]cnc2c1ncn2C1OC(CO)C(O)C1O` (stereo not drawn), the cytotoxicity call was “inactive”.
Then `Cc1noc(C)c1NC(=O)N(C)C[C@H]1Oc2ccc(NS(=O)(=O)c3ccccc3)cc2CC(=O)N([C@@H](C)CO)C[C@@H]1C`, with “inactive”.
Take `C[C@@H]1CN([C@@H](C)CO)C(=O)c2cc(NS(=O)(=O)c3cccs3)ccc2O[C@@H]1CN(C)C(=O)Nc1cccc2ccccc12`: the cytotoxicity call is “inactive”.
Regarding `C[C@@H]1CN([C@@H](C)CO)C(=O)c2cccc(NS(=O)(=O)c3ccccc3)c2O[C@@H]1CN(C)S(=O)(=O)c1cccs1`, the cytotoxicity call is “inactive”.
`CN(C)CCN1CCNCC1`: the cytotoxicity call was “inactive”.
For the compound `COc1ccccc1C(=O)Nc1ccc2c(c1)C(=O)N(C)[C@@H]1CC[C@@H](CC(=O)NCCc3ccncc3)O[C@H]1CO2`, the cytotoxicity call is “inactive”.
As for `C[C@@H]1CCCCO[C@@H](CN(C)C(=O)CCC(F)(F)F)[C@H](C)CN([C@@H](C)CO)C(=O)c2cc(NC(=O)Cc3ccccc3)ccc2O1`, the entry is “inactive”; as for `C[C@H]1CN([C@@H](C)CO)C(=O)Cc2cc(NC(=O)Nc3cccc4c3CCCC4)ccc2O[C@H]1CN(C)S(=O)(=O)c1ccc(Oc2ccccc2)cc1`, “active”.
As for `C[C@@H]1CN([C@@H](C)CO)C(=O)c2cc(NC(=O)CCC(F)(F)F)ccc2O[C@@H](C)CCCCO[C@@H]1CN(C)S(=O)(=O)c1ccc(Cl)cc1`, the entry is “inactive”.
As for `O=C(C[C@@H]1CC[C@H]2[C@@H](COC[C@H](O)CN2C(=O)c2ccc3c(c2)OCO3)O1)NCCN1CCCCC1`, the cytotoxicity call is “inactive”.
On to `O=C(O)c1cc(O[C@@H]2O[C@H](CO)[C@@H](O)[C@H](O)[C@H]2O)c2ccccc2c1O`, for which the cytotoxicity call was “inactive”.
As for `C[C@H](CO)N1C[C@H](C)[C@@H](CN(C)S(C)(=O)=O)Oc2ccc(NC(=O)Nc3ccc(C(F)(F)F)cc3)cc2CC1=O`, the entry is “inactive”.
Regarding `C[C@H](CO)N1C[C@H](C)[C@H](CN(C)Cc2ccc(Oc3ccccc3)cc2)Oc2ccc(NC(=O)NC3CCCCC3)cc2C1=O`, the cytotoxicity call was “inactive”.
As for `Cc1noc(C)c1S(=O)(=O)N(C)C[C@@H]1OCCCC[C@H](C)Oc2ccc(NC(=O)Nc3ccccc3)cc2C(=O)N([C@H](C)CO)C[C@H]1C`, the cytotoxicity call is “active”.
As for `C[C@H](CO)N1C[C@H](C)[C@@H](CN(C)Cc2ccncc2)Oc2cc(C#CCN(C)C)ccc2S1(=O)=O`, the entry is “inactive”.
Regarding `C[C@H]1CN([C@@H](C)CO)C(=O)Cc2cc(N(C)C)ccc2O[C@H]1CN(C)S(=O)(=O)c1ccc(F)cc1`, the cytotoxicity call was “inactive”.
Take `CN(C)CC#Cc1ccc([C@H]2[C@@H](CO)N3CCCCN(C(=O)CN(C)C)C[C@H]23)cc1`: the cytotoxicity call is “inactive”.
`O=P(O)(O)C(Cl)(Cl)P(=O)(O)O`: the cytotoxicity call was “active”.
As to `C[C@H]1CN([C@@H](C)CO)C(=O)c2cc(NS(=O)(=O)c3cccs3)ccc2O[C@@H]1CN(C)S(=O)(=O)c1ccccc1`, the cytotoxicity call is “inactive”.
Regarding `N=C(C[n+]1ccccc1)NO`, the cytotoxicity call was “active”.
In the case of `Cc1ccc(S(=O)(=O)N(C)C[C@@H]2Oc3ccc(NC(=O)CCCN(C)C)cc3C(=O)N([C@H](C)CO)C[C@@H]2C)cc1`, the cytotoxicity call was “inactive”.
For `NNS(=O)(=O)c1ccc(Oc2ccc(S(=O)(=O)NN)cc2)cc1`, the cytotoxicity call is “active”.
In the case of `O=C(C[C@@H]1C[C@H]2c3cc(NC(=O)Cc4ccncc4)ccc3O[C@H]2[C@H](CO)O1)NCCN1CCCCC1`, the cytotoxicity call was “inactive”.
As for `C[C@@H]1CN([C@@H](C)CO)C(=O)Cc2cc(NC(=O)CCN3CCOCC3)ccc2O[C@H]1CN(C)Cc1ccncc1`, the cytotoxicity call is “inactive”.
Then `CNC[C@H]1OCCCC[C@H](C)Oc2ccc(NC(=O)c3ccncc3)cc2C(=O)N([C@@H](C)CO)C[C@@H]1C`, with “inactive”.
`Cc1cccc(C)c1NC(=O)C1CCCCN1C.Cl` (stereo not drawn): the cytotoxicity call is “inactive”.
As to `C[C@@H]1CN([C@@H](C)CO)C(=O)c2cc(NC(=O)Nc3cccc4ccccc34)ccc2O[C@H]1CN(C)Cc1ccc2c(c1)OCO2`, the cytotoxicity call was “inactive”.
Then `C[C@@H]1CN([C@@H](C)CO)C(=O)Cc2cc(NC(=O)Nc3ccc4c(c3)OCO4)ccc2O[C@H]1CN(C)Cc1ccc(C(=O)Nc2ccccc2N)cc1`, with “inactive”.
Regarding `COc1ccc(-c2cnc3c(c2)C(=O)N([C@H](C)CO)C[C@H](C)[C@@H](CN(C)C(=O)Cc2ccccn2)O3)cc1`, the cytotoxicity call is “inactive”.
For `Cc1ccc(S(=O)(=O)Nc2ccc3c(c2)C(=O)N([C@H](C)CO)C[C@@H](C)[C@@H](CN(C)C(=O)c2ccccc2)OCCCC[C@@H](C)O3)cc1`, the cytotoxicity call was “inactive”.
`C[C@H](CO)N1C[C@H](C)[C@H](CN(C)C(=O)Nc2ccc(C(F)(F)F)cc2)Oc2ccc(NC(=O)Nc3ccc4c(c3)OCO4)cc2CC1=O`: the cytotoxicity call was “inactive”.
Then `Cc1ccc(S(=O)(=O)N(C)C[C@@H]2Oc3c(NS(=O)(=O)c4cccs4)cccc3C(=O)N([C@H](C)CO)C[C@@H]2C)cc1`, with “active”; and `C[C@@H]1CN([C@H](C)CO)C(=O)c2cc(NS(=O)(=O)c3ccccc3)ccc2O[C@@H](C)CCCCO[C@@H]1CN(C)Cc1ccc2c(c1)OCO2`, with “active”; and `C[C@@H]1CCCCO[C@@H](CN(C)C(=O)c2ccccc2)[C@H](C)CN([C@@H](C)CO)C(=O)c2cc(NC(=O)Nc3ccccc3)ccc2O1`, with “inactive”.
As for `C[C@@H]1CN([C@@H](C)CO)C(=O)Cc2cc(NS(=O)(=O)c3ccccc3)ccc2O[C@@H]1CN(C)S(=O)(=O)c1ccc(F)cc1`, the entry is “inactive”; as for `C[C@@H]1CCCCO[C@@H](CN(C)S(=O)(=O)c2ccc(Cl)cc2)[C@@H](C)CN([C@H](C)CO)C(=O)c2cc(NC(=O)Nc3ccccc3)ccc2O1`, “inactive”.
`C[C@@H]1CCCCO[C@@H](CN(C)S(=O)(=O)c2cn(C)cn2)[C@@H](C)CN([C@H](C)CO)C(=O)c2cc(NS(=O)(=O)c3ccccc3)ccc2O1`: the cytotoxicity call is “inactive”.
In the case of `CO[C@H]1CN(C)C(=O)c2cc(NS(C)(=O)=O)ccc2OC[C@@H](C)N(C(=O)C2CCOCC2)C[C@H]1C`, the cytotoxicity call was “inactive”.
For the compound `COc1ccc(S(=O)(=O)Nc2ccc3c(c2)C(=O)N([C@H](C)CO)C[C@H](C)[C@H](CN(C)S(=O)(=O)c2ccc(F)cc2)O3)cc1`, the cytotoxicity call is “inactive”.
Then `Cc1noc(C)c1S(=O)(=O)Nc1ccc2c(c1)CC(=O)N([C@H](C)CO)C[C@@H](C)[C@@H](CN(C)S(C)(=O)=O)O2`, with “inactive”; and `C[C@@H]1CN([C@H](C)CO)C(=O)c2cc(NC(=O)Nc3ccc(F)cc3)ccc2O[C@@H]1CN(C)Cc1ccc(Oc2ccccc2)cc1`, with “active”.
Regarding `C[C@@H]1CN([C@H](C)CO)C(=O)c2cc(NS(=O)(=O)c3cccs3)ccc2O[C@@H](C)CCCCO[C@@H]1CN(C)S(=O)(=O)c1ccc(Cl)cc1`, the cytotoxicity call is “active”.
Consider `C[C@@H]1CN([C@@H](C)CO)C(=O)c2cccc(NC(=O)Nc3cccc4ccccc34)c2O[C@H]1CN(C)S(=O)(=O)c1ccccc1F`, for which the cytotoxicity call is “inactive”.
As to `C[C@@H]1CN([C@H](C)CO)C(=O)c2cc(NC(=O)Nc3ccc(F)cc3)ccc2O[C@@H](C)CCCCO[C@@H]1CN(C)S(=O)(=O)c1ccc(F)cc1`, the cytotoxicity call was “inactive”.
For the compound `CCCNC(=O)N[C@H]1CC[C@H](CC(=O)N2CCN(C)CC2)O[C@H]1CO`, the cytotoxicity call is “inactive”.
For the compound `C[C@H]1CCCCO[C@@H](CN(C)Cc2ccc(C(F)(F)F)cc2)[C@@H](C)CN([C@@H](C)CO)C(=O)c2cc(NC(=O)CCC(F)(F)F)ccc2O1`, the cytotoxicity call was “active”.
As for `C[C@@H]1CN([C@@H](C)CO)S(=O)(=O)c2ccc(-c3cncnc3)cc2O[C@H]1CN(C)C(=O)NC1CCCC1`, the entry is “inactive”; as for `COc1ccc(S(=O)(=O)N2C[C@@H](O)COC[C@H]3O[C@H](CC(=O)NCCCN(C)C)CC[C@@H]32)cc1`, “inactive”.
`C[C@H]1CN([C@@H](C)CO)C(=O)Cc2cc(NC(=O)C3CCCCC3)ccc2O[C@H]1CN(C)Cc1ccc(Oc2ccccc2)cc1`: the cytotoxicity call is “active”.
